Records with an inconclusive call do not appear. Active and inactive are the calls of the source. The call rests on the fitted dose curve; in most records, active means well fitted inhibition curve with a large enough effect; inconclusive means small, poorly fitted or top-dose-only effect; inactive means flat fitted curve, though single readings scatter.
What was measured:
Experiment in all cases: qHTS profiling for inhibitors of Plasmodium falciparum proliferation (AID 504749); further: nearly all actives have a fitted effect of over 60% in size
Conditions in all cases: P. falciparum in erythrocytes, SYBR Green DNA, 72 h; series mostly up to 28.7 µM
3D7 = system: 3D7
Outline: (§1)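 Fluorescence of SYBR Green-bound parasite DNA, read at 485/535 nm, served as the growth measure. Infected erythrocytes were cultured with compound 72 h; artemisinin (0.29 uM) and DMSO wells defined the normalization range.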

7G8 = system: 7G8
Outline: as §1

CP185 = system: CP185
Outline: as §1

CP191 = system: CP191
Outline: as §1

CP194 = system: CP194
Outline: as §1

CP201 = system: CP201
Outline: as §1

CP237 = system: CP237
Outline: as §1

CP238 = system: CP238
Outline: as §1

CP247 = system: CP247
Outline: as §1

CP268 = system: CP268
Outline: as §1

CP286 = system: CP286
Outline: as §1

CP305 = system: CP305
Outline: as §1

CP335 = system: CP335
Outline: as §1

DIV30 = system: DIV30
Outline: as §1

Dd2 = system: Dd2
Outline: as §1

HB3 = system: HB3
Outline: as §1

P94_40 = system: P94_40
Outline: as §1

PC49 = system: PC49
Outline: as §1

TAB109 = system: TAB109
Outline: as §1

TAB113 = system: TAB113
Outline: as §1

Measured: Potency

C/C=C1\C2C=C(C)CC1(N)c1ccc(=O)[nH]c1C2 (stereo not given)
inactive: all assays above

Reference: PubChem BioAssay (NCATS)
